The full ranking holds about 8,300 sequences; the median of “log2 fold change of degron read counts, EGFP-low vs EGFP+ sorted cells (limma voom), compound-induced degradation” is about -1.1, and the highest 2% start at about 3.2. The list comes from a sample in which the highest values are over-represented; it also holds similar and randomly drawn sequences.

The target in this experiment is T1, CRBN, Q96SW2.
T1 chain: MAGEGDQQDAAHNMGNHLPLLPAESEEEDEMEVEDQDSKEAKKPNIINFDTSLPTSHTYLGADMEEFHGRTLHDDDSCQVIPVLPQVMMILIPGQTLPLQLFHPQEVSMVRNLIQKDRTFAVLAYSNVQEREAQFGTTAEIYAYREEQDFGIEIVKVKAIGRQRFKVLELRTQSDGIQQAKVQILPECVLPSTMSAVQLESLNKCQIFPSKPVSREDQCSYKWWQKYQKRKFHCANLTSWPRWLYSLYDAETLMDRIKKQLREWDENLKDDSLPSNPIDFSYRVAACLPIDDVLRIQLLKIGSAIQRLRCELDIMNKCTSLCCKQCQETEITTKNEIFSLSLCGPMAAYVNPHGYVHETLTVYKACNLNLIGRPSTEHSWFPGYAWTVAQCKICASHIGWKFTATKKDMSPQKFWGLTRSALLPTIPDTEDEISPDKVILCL
The experiment can be described thus: log2 fold change of degron read counts, EGFP-low vs EGFP+ sorted cells (limma voom), compound-induced degradation; higher = more compound-induced degradation of the degron-EGFP fusion; degrons are variants of IKZF1/3 zinc finger 2; compound dose not given here. The note with it: Jurkat, 18 h.

[1] abbreviates: compound: compound 19 (5-tert-butyl-thalidomide).
Setting [2] is: compound: compound 22 (5-morpholino-thalidomide).
The mark [3] stands for this setting: compound: compound 33 (diphenyl IMiD analogue).
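Further: pooled lentiviral library of zinc finger degron-EGFP fusions in mCherry-positive Jurkat cells, FACS-sorted after compound exposure, with degron abundance counted by next-generation sequencing.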

For FECPICGAKFTQKGNLLRHIKL [46F_47E_49P_50I_52G_53A_54K_55F_67L_, Q9UKT9], the “log2 fold change of degron read counts” value is, setting by setting: under setting [1], 0.543; under setting [2], -0.648; under setting [3], 0.0161; (compound: thalidomide) 3.

On to FSCNICGAEFTQKGNLLRHIKL [46F_47S_49N_50I_52G_53A_54E_55F_67L_, Q9UKT9], for which the “log2 fold change of degron read counts” value is -0.854 under setting [1], 0.252 under setting [2], 0.443 under setting [3] and 0.069 (compound: thalidomide).

In the case of FVCEICGADFTQKGNLLRHIKL [46F_47V_49E_50I_52G_53A_54D_55F_67L_, Q9UKT9], the “log2 fold change of degron read counts” value is, setting by setting: under setting [1], -1.49; under setting [2], -0.553; under setting [3], -0.517; (compound: thalidomide) 0.943.

As to FFCEICGHPFTQKGNLLRHIKL [46F_47F_49E_50I_52G_53H_54P_55F_67L_, Q9UKT9], the “log2 fold change of degron read counts” value runs as follows: under setting [1], 0.211; under setting [2], -0.726; under setting [3], -0.864; (compound: thalidomide) -1.23.

On to FYCEICGAPFTQKGNLLRHIKL [46F_47Y_49E_50I_52G_53A_54P_55F_67L_, Q9UKT9], for which the “log2 fold change of degron read counts” value reads like this: under setting [1], 3.86; under setting [2], 3.74; under setting [3], 3.06; (compound: thalidomide) 2.44.

For FMCEICGADFTQKGNLLRHIKL [46F_47M_49E_50I_52G_53A_54D_55F_67L_, Q9UKT9], the “log2 fold change of degron read counts” value is -1.98 under setting [1], -1.6 under setting [2], 1.99 under setting [3] and -0.153 (compound: thalidomide).

As for FMCEICGHPFTQKGNLLRHIKL [46F_47M_49E_50I_52G_53H_54P_55F_67L_, Q9UKT9], the “log2 fold change of degron read counts” value is -1.77 under setting [1], -1.41 under setting [2], 0.426 under setting [3] and -0.396 (compound: thalidomide).

As for FFCEICGADFTQKGNLLRHIKL [46F_47F_49E_50I_52G_53A_54D_55F_67L_, Q9UKT9], the “log2 fold change of degron read counts” value is 0.436 under setting [1], 1.48 under setting [2], -0.411 under setting [3] and -0.679 (compound: thalidomide).

Consider FVCEICGAPFTQKGNLLRHIKL [46F_47V_49E_50I_52G_53A_54P_55F_67L_, Q9UKT9], for which the “log2 fold change of degron read counts” value turned out to be 3.26 under setting [1], 3.62 under setting [2], 2.49 under setting [3] and 3.65 (compound: thalidomide).

As to FYCEICGADFTQKGNLLRHIKL [46F_47Y_49E_50I_52G_53A_54D_55F_67L_, Q9UKT9], the “log2 fold change of degron read counts” value is 1.04 under setting [1], 1.57 under setting [2], 0.298 under setting [3] and -1.13 (compound: thalidomide).

Regarding FMCEICGAPFTQKGNLLRHIKL [46F_47M_49E_50I_52G_53A_54P_55F_67L_, Q9UKT9], the “log2 fold change of degron read counts” value stood at 3.59 under setting [1], 3.43 under setting [2], 3.13 under setting [3] and 2.94 (compound: thalidomide).

Consider FYCEQCGAPFTQKGNLLRHIKL [46F_47Y_49E_50Q_52G_53A_54P_55F_67L_, Q9UKT9], for which the “log2 fold change of degron read counts” value runs as follows: under setting [1], 1.97; under setting [2], 1.06; under setting [3], 0.568; (compound: thalidomide) -1.07.

Regarding FFCEICGAPFTQKGNLLRHIKL [46F_47F_49E_50I_52G_53A_54P_55F_67L_, Q9UKT9], the “log2 fold change of degron read counts” value is 3.4 under setting [1], 3.34 under setting [2], 2.28 under setting [3] and 1.95 (compound: thalidomide).

Regarding FVCEICGAMFTQKGNLLRHIKL [46F_47V_49E_50I_52G_53A_54M_55F_67L_, Q9UKT9], the “log2 fold change of degron read counts” value runs as follows: under setting [1], 0.202; under setting [2], 0.968; under setting [3], 1.67; (compound: thalidomide) 2.16.

With FQCPQCGAMFTQKGNLLRHIKL [46F_47Q_49P_50Q_52G_53A_54M_55F_67L_, Q9UKT9], the “log2 fold change of degron read counts” value under setting [1] is -1.88, the “log2 fold change of degron read counts” value under setting [2] was -0.122, the “log2 fold change of degron read counts” value under setting [3] was 0.828 and the “log2 fold change of degron read counts” value (compound: thalidomide) came to 2.53.

As for LCCNQCGFMCTQKGNLLRHIKL [46L_47C_49N_50Q_52G_53F_54M_55C_67L_, Q9UKT9], the “log2 fold change of degron read counts” value is -1.73 under setting [1], -2.27 under setting [2], -1.57 under setting [3] and -1.43 (compound: thalidomide).

On to FVCDVCGAVFTQKGNLLRHIKL [46F_47V_49D_50V_52G_53A_54V_55F_67L_, Q9UKT9], for which the “log2 fold change of degron read counts” value was -2.2 under setting [1], -1.22 under setting [2], 0.29 under setting [3] and -0.895 (compound: thalidomide).

For FQCNQCGAYFTQKGNLLRHIKL [46F_47Q_49N_50Q_52G_53A_54Y_55F_67L_, Q9UKT9], the “log2 fold change of degron read counts” value by setting is: under setting [1], -2.89; under setting [2], -2.26; under setting [3], -1.84; (compound: thalidomide) -0.227.

As to FTCPQCGAQFTQKGNLLRHIKL [46F_47T_49P_50Q_52G_53A_54Q_55F_67L_, Q9UKT9], the “log2 fold change of degron read counts” value under setting [1] was -2.03, the “log2 fold change of degron read counts” value under setting [2] was 0.309, the “log2 fold change of degron read counts” value under setting [3] worked out at 1.83 and the “log2 fold change of degron read counts” value (compound: thalidomide) came out at 1.07.

In the case of LECPICGFGCTQKGNLLRHIKL [46L_47E_49P_50I_52G_53F_54G_55C_67L_, Q9UKT9], the “log2 fold change of degron read counts” value is 0.698 under setting [1], -0.66 under setting [2], 1.1 under setting [3] and 2.27 (compound: thalidomide).

In the case of FNCNQCGHVFTQKGNLLRHIKL [46F_47N_49N_50Q_52G_53H_54V_55F_67L_, Q9UKT9], the “log2 fold change of degron read counts” value is -2.33 under setting [1], -2.54 under setting [2], -2.77 under setting [3] and -2.34 (compound: thalidomide).

As to FECPICGHPFTQKGNLLRHIKL [46F_47E_49P_50I_52G_53H_54P_55F_67L_, Q9UKT9], the “log2 fold change of degron read counts” value under setting [1] was -2.51, the “log2 fold change of degron read counts” value under setting [2] was -2.54, the “log2 fold change of degron read counts” value under setting [3] is -0.989 and the “log2 fold change of degron read counts” value (compound: thalidomide) is -0.173.

As to FFCPICGHGFTQKGNLLRHIKL [46F_47F_49P_50I_52G_53H_54G_55F_67L_, Q9UKT9], the “log2 fold change of degron read counts” value was -1.02 under setting [1], -1.29 under setting [2], -0.968 under setting [3] and -1.48 (compound: thalidomide).

With FHCEICGAPFTQKGNLLRHIKL [46F_47H_49E_50I_52G_53A_54P_55F_67L_, Q9UKT9], the “log2 fold change of degron read counts” value under setting [1] worked out at 4, the “log2 fold change of degron read counts” value under setting [2] came to 3.46, the “log2 fold change of degron read counts” value under setting [3] amounted to 2.38 and the “log2 fold change of degron read counts” value (compound: thalidomide) was determined as 1.9.

For the sequence FDCEICGAPFTQKGNLLRHIKL [46F_47D_49E_50I_52G_53A_54P_55F_67L_, Q9UKT9], the “log2 fold change of degron read counts” value was 2.21 under setting [1], 0.891 under setting [2], -0.242 under setting [3] and 0.789 (compound: thalidomide).

For the sequence FECEICGAPFTQKGNLLRHIKL [46F_47E_49E_50I_52G_53A_54P_55F_67L_, Q9UKT9], the “log2 fold change of degron read counts” value is 2.7 under setting [1], -0.51 under setting [2], 1.41 under setting [3] and 2.07 (compound: thalidomide).

With FTCEICGAPFTQKGNLLRHIKL [46F_47T_49E_50I_52G_53A_54P_55F_67L_, Q9UKT9], the “log2 fold change of degron read counts” value under setting [1] was 2.99, the “log2 fold change of degron read counts” value under setting [2] came out at 3.21, the “log2 fold change of degron read counts” value under setting [3] worked out at 2.47 and the “log2 fold change of degron read counts” value (compound: thalidomide) was 3.17.

Turning to FRCEICGAPFTQKGNLLRHIKL [46F_47R_49E_50I_52G_53A_54P_55F_67L_, Q9UKT9], the “log2 fold change of degron read counts” value runs as follows: under setting [1], 3.62; under setting [2], 3.98; under setting [3], 3.31; (compound: thalidomide) 3.58.

For FHCEICGADFTQKGNLLRHIKL [46F_47H_49E_50I_52G_53A_54D_55F_67L_, Q9UKT9], the “log2 fold change of degron read counts” value under setting [1] is -1.38, the “log2 fold change of degron read counts” value under setting [2] was -3.23, the “log2 fold change of degron read counts” value under setting [3] was -1.06 and the “log2 fold change of degron read counts” value (compound: thalidomide) was -2.34.

In the case of FACEICGAPFTQKGNLLRHIKL [46F_47A_49E_50I_52G_53A_54P_55F_67L_, Q9UKT9], the “log2 fold change of degron read counts” value runs as follows: under setting [1], 3.6; under setting [2], 2.51; under setting [3], 0.463; (compound: thalidomide) 1.72.

As for FHCEICGAFFTQKGNLLRHIKL [46F_47H_49E_50I_52G_53A_54F_55F_67L_, Q9UKT9], the “log2 fold change of degron read counts” value reads like this: under setting [1], 0.885; under setting [2], -0.276; under setting [3], 0.198; (compound: thalidomide) -1.2.

Take FLCEICGAPFTQKGNLLRHIKL [46F_47L_49E_50I_52G_53A_54P_55F_67L_, Q9UKT9]: the “log2 fold change of degron read counts” value reads like this: under setting [1], 2.96; under setting [2], 2.82; under setting [3], 2.69; (compound: thalidomide) 3.17.

The values are drawn from the supplement of paper PMC12645437, “Orthogonal IMiD-Degron Pairs Induce Selective Protein Degradation in Cells” (ACS Chemical Biology, 2025).
